In PubChem BioAssay (NCI):
Compounds without any hit were thinned out: in the full panel of roughly 83,000, 20% have a hit.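 Values shown are percent growth following 48 h exposure of cells in 96-well plates to a single concentration of compound; below 10 was considered active.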 Unmarked numbers belong to inactive results. Calls of active or inactive are those of the source.

Experiments:
Assay in all cases: NCI-60 one-dose screen, 48 h (100 = growth as untreated, 0 = no growth, -100 = all killed)
Conditions in all cases: 10 µM unless noted
NCI-H23 lung = tested on: NCI-H23 lung
NCI-H226 lung = tested on: NCI-H226 lung
NCI-H322M lung = tested on: NCI-H322M lung
HOP-62 NSCLC = tested on: HOP-62 NSCLC
NCI-H460 lung = tested on: NCI-H460 lung
HOP-92 NSCLC = tested on: HOP-92 NSCLC
NCI-H522 lung = tested on: NCI-H522 lung
A549/ATCC NSCLC = tested on: A549/ATCC NSCLC
786-0 renal = tested on: 786-0 renal
COLO 205 colon = tested on: COLO 205 colon

Structure (SMILES)	growth (NCI-H23 lung)	growth (NCI-H226 lung) [%]	growth (NCI-H322M lung)	growth (HOP-62 NSCLC) [%]	growth (NCI-H460 lung) [%]	growth (HOP-92 NSCLC)	growth (NCI-H522 lung)	growth (A549/ATCC NSCLC) [%]	growth (786-0 renal) [%]	growth (COLO 205 colon)
C=C(C)[C@@H]1CC[C@]2(C(=O)O)CC[C@]3(C)[C@H](CC[C@@H]4[C@@]5(C)C[C@@H](CC#Cc6ccc(Cl)cc6)C(=O)C(C)(C)[C@@H]5CC[C@]43C)[C@@H]12	28.5%	40.2	55.6%	54.7	34.8	67.9%	12.6%	31.3	60.5	53.8%
COc1ccc(-c2[nH]c3ccc(OC)cc3c2C=C(C#N)C#N)cc1	32.9%	59.7	58.8%	32.5	17.2	20.3%	-8.75% (active)	32.5	28.9	5.59% (active)
Nc1cc(N)c(S(=O)(=O)O)cc1N=Nc1cc([N+](=O)[O-])ccc1O	94.5%	101	94.9%	90.6	104	89.4%	88.3%	95.7	110	108%
Oc1c(CCl)cc(Cl)cc1Cc1cc(Cl)cc(Cc2cc(Cl)cc(CCl)c2O)c1O	5.68% (active)	32.4	4.12% (active)	57.2	11.9	-18.3% (active)	-10.9% (active)	46.5	55.3	68.3%
Nc1c(C(=O)Nc2ccccc2)sc2nc3c(cc12)CN(C(=O)OCc1ccccc1)CC3	62.6%	82.7	70%	44.4	34	52.4%	35.6%	50.2	50	55.3%
COc1ccc2cc(/C=C3\N=C(c4cc(OC)c(OC)c(OC)c4)OC3=O)c(OC)nc2c1	101%	107	107%	88.9	111	97.7%	82.3%	96.7	100	117%
Cc1c(Cl)cccc1NC(=O)c1sc2nc3c(cc2c1N)CCCCC3	48%	71.6	49.8%	43.2	16.4	37.8%	10%	34.5	32.1	9.8% (active)
COc1ccc2oc(=O)cc(-c3c(C#N)c(N)n4nc(N)c(C#N)c4c3C#N)c2c1	102%	95.4	96.8%	90.9	101	97.3%	80.1%	95	103	108%
CN(CCC#N)C(=O)Nc1ccccc1	101%	106	107%	98.8	112	114%	79.8%	101	101	112%
COCCOC(=O)COc1ccc(OC)cc1	105%	97.3	94.9%	111	108	98.3%	115%	99.2	109	115%
C=C1C(=O)O[C@H]2[C@H]1CC/C(C=Nc1c(N)cc(F)cc1Br)=C\CC[C@@]1(C)O[C@@H]21	93.1%	82.9	97.7%	89.2	96.3	97.3%	53.8%	78.8	43.8	38.8%
CCCCn1c(=O)c(/C=C/C(=O)/C=C/c2ccc(OC)cc2)cc2cc(Cl)ccc21	48.6%	70	72.7%	102	20.7	102%	56.3%	51.1	28.4	88.3%
Cc1cc(C)n(-c2nc(-c3cccs3)c(C#N)c(=O)[nH]2)n1	97.6%	105	92.1%	81.2	96.8	102%	83.8%	99.9	93.1	111%
